Measured values reported in PubChem BioAssay AID2158 (National Center for Advancing Translational Sciences (NCATS), 2009).
Results filed as inconclusive are left out. Values without a mark were called inactive. The source made the active and inactive calls. Calls follow the shape of the dose curve; as a rule, active = well fitted inhibition curve with a large enough effect; inconclusive = small, poorly fitted or top-dose-only effect; inactive = no such curve, though single readings can be large or run the other way.

target: Cruzipain (Trypanosoma cruzi) (UniProt P25779); assay: Confirmation qHTS Assay for Inhibitors of Cruzain; conditions: purified cruzain, Z-FR-AMC fluorescence, 0.01% Triton; also: nearly all actives have a fitted effect of over 40% in size;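 as to activity change, negative = inhibition: plate controls were uninhibited enzyme control for no effect and buffer wells lacking enzyme for full effect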
Sequence (P25779 123-467 limits assumed): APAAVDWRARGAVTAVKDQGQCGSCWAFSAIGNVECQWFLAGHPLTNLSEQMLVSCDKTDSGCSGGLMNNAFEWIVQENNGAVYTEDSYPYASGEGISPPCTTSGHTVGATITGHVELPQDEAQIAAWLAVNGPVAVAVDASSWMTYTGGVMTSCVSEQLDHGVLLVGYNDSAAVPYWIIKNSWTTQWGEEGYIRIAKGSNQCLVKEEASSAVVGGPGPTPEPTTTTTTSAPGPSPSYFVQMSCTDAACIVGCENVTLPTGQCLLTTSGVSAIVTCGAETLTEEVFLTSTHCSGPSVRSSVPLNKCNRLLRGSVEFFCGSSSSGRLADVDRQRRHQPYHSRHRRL
Experimental: Cruzain is a cysteine protease from the tropical parasite Trypanosoma cruzi. This assay protocol is a follow-up and confirmation of related AID 1478 (qHTS Assay for Promiscuous and Specific Inhibitors of Cruzain -- with detergent). Cruzain was assayed by the use of fluorogenic coumarin-based substrate Z-FR-AMC: proteolytic cleavage releases AMC, whose fluorescence is measured at 360 nm excitation and 450 nm emission. Purified cruzain was supplied by the labs of Prof. James McKerrow and Brian Shoichet, UC San Francisco. This assay had 0.01% Triton X-100 concentration. See following references for additional details: Jadhav A, et al. J Med Chem. 2010 Jan 14;53(1):37-51. Mott BT, et al. J Med Chem. 2010 Jan 14;53(1):52-60. Assay Provider: Shoichet, Brian; University of California, San Fancisco Screening Center PI: Austin, C.P. Screening Center: NIH Chemical Genomics Center [NCGC]
Buffer: 100 mM Sodium Acetate, pH 5.5, 5 mM DTT, Triton X-100 concentration: 0.01%. Reagents/Controls: Buffer in columns 3 and 4 as negative control (no enzyme). Substrate solution: 2 uM final concentration of Z-FR-AMC (catalog number I-1160, Bachem) dispensed throughout the plate. Enzyme: 1.5 nM Cruzain final concentration in columns 1, 2, 5-48. Column 1 is neutral (100% activity). Column 2 contained titration of covalent inhibitor K11777, starting concentration 1 mM, then 1:2 dilution in duplicate). Assay Steps: Three uL of enzyme or buffer were dispensed to 1536-well Greiner black solid bottom plates. Compounds and controls (23 nL) were transferred via Kalypsys PinTool. The plates were incubated for 15 min at room temperature, and then 1 uL of substrate solution was added to start the reaction. The plates were immediately transferred to and read 4 times every 30 seconds for 2 min on ViewLux High-throughput CCD imager (Perkin-Elmer) using 360 nm excitation and 450 nm emission fluorescence protocol. The fluorescence intensity difference between the third and the first time points (time lapse of 60 seconds) was used to compute reaction progress.
Potency is read from the fitted curve at half-maximal effect.

**Q.** Which Potency does the source give for CCn1nc(-c2ccccc2)nc2c(=O)n(C)c(=O)nc1-2 here?
**A.** Its Potency is 3.98 µM (active).

**Q.** With Cn1ncnc2c(=O)n(C)c(=O)nc1-2 as the molecule, how does the Potency read?
**A.** Its Potency is 2.24 µM (active).

**Q.** With Cc1nc2c(=O)n(C)c(=O)nc-2n(C)n1 as the molecule, how does the Potency read?
**A.** Its Potency is 2 µM (active).

**Q.** Cn1nc(-c2ccccc2)nc2c(=O)n(C)c(=O)nc1-2 was tested. Which Potency did it give?
**A.** Its Potency is 1.41 µM (active).

**Q.** For Cc1ccc(S(=O)(=O)N[C@@H](CCCCN)C(=O)CCl)cc1, which Potency is on record?
**A.** Its Potency is 0.282 µM (active).

**Q.** For O=C(Nc1nc(-c2ccccc2)c(-c2ccccc2)s1)c1ccc(S(=O)(=O)N(CCCl)CCCl)cc1, which activity change, negative = inhibition is on record?
**A.** Its activity change, negative = inhibition is -8.01%.

**Q.** With NC(=O)CSc1nnc([C@@H](N)Cc2c[nH]c3ccccc23)o1 as the molecule, how does the Potency read?
**A.** The Potency was 15.8 µM (active).

**Q.** Which Potency does the source give for N#CC(C#N)=NNc1cccc(Cl)c1 here?
**A.** The Potency was 15.8 µM (active).

**Q.** CCc1ccccc1NC(=O)CSc1nnc([C@@H](N)Cc2c[nH]c3ccccc23)o1 was tested. Which activity change, negative = inhibition did it give?
**A.** Its activity change, negative = inhibition is -73.4%.

**Q.** CC(C)OC(=O)c1c(N)n(Cc2ccco2)c2nc3ccccc3nc12 was tested. Which activity change, negative = inhibition did it give?
**A.** Its activity change, negative = inhibition is -8.08%.

**Q.** Which Potency does the source give for Cc1ccc(-c2nc3c(=O)n(C)c(=O)nc-3n(C)n2)cc1 here?
**A.** Its Potency is 1.41 µM (active).
